This is part of a sample that, as a whole, favours compounds with a hit. Of some 83,000 tested, about 20% had one in any assay.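 How to read the values: 0–100, growth inhibition (40 = 60% inhibited); 0, no net growth; -100 to 0, cell death (-40 = 40% of starting cells died; -100 = all dead).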 Active and inactive are the calls of the source. The calls were made as follows: active = growth percent below 10; inactive = the rest.
Assays:
Assay in all cases: NCI-60 one-dose screen, 48 h (100 = growth as untreated, 0 = no growth, -100 = all killed)
Conditions in all cases: 10 µM unless noted
T-47D breast = test system: T-47D breast
BT-549 breast = test system: BT-549 breast
MDA-MB-435 melanoma = test system: MDA-MB-435 melanoma
SW-620 colon = test system: SW-620 colon
MCF7 breast = test system: MCF7 breast
HCT-116 colon = test system: HCT-116 colon
HCC-2998 colon = test system: HCC-2998 colon
KM12 colon = test system: KM12 colon

Measured: growth

Cc1cc(Cl)ccc1NS(=O)(=O)c1ccc(-c2cnc(C3CC3)o2)cc1
inactive: T-47D breast 49.6% | BT-549 breast 11.5% | SW-620 colon 21.9% | MCF7 breast 12.7% | HCT-116 colon 12.9% | HCC-2998 colon 15.9% | KM12 colon 15.5%
active: MDA-MB-435 melanoma -36.4%

COC(=O)c1ccc2[nH]c(O)c(C(=Nc3ccc(N(C)C(=O)CN4CCN(C)CC4)cc3)c3ccccc3)c2c1
active: SW-620 colon 6.45% | HCT-116 colon 6.52%
inactive: T-47D breast 59.8% | BT-549 breast 11.2% | MDA-MB-435 melanoma 27.2% | MCF7 breast 27.6% | HCC-2998 colon 25.7% | KM12 colon 13.9%

COc1ccc(C(Cc2ccccc2)NCCN2CCOCC2)cc1 (configuration not stated)
inactive: T-47D breast 85.4% | BT-549 breast 82.1% | MDA-MB-435 melanoma 105% | SW-620 colon 107% | MCF7 breast 89.2% | HCT-116 colon 95.9% | HCC-2998 colon 86.6% | KM12 colon 104%

O=C(Nc1ccc(Cl)cc1F)c1cc(Cl)ccc1O
active: T-47D breast 0.896% | BT-549 breast -25.3% | MDA-MB-435 melanoma -11.4% | SW-620 colon 5.92% | MCF7 breast 2.27% | HCT-116 colon -25.5% | HCC-2998 colon 8.54% | KM12 colon -23.6%

NS(=O)(=O)c1ccc(N=Nc2ccc(-c3nn4cc(-c5ccccc5)nc4s3)cc2)cc1
inactive: T-47D breast 87.6% | BT-549 breast 84.8% | MDA-MB-435 melanoma 101% | SW-620 colon 96.2% | MCF7 breast 94% | HCT-116 colon 88.8% | HCC-2998 colon 104% | KM12 colon 95.7%

CN(C)CCNc1nc2ccccc2c2c(=O)c3cc(F)ccc3sc12
inactive: T-47D breast 66.1% | BT-549 breast 64.4% | MCF7 breast 34.3%
active: MDA-MB-435 melanoma 1.18% | SW-620 colon -48% | HCT-116 colon -11.2% | HCC-2998 colon -64.5% | KM12 colon 8.53%

COc1cc(Nc2cn[nH]c2-c2ccc(Cl)cc2)cc(OC)c1OC
inactive: T-47D breast 23.4% | BT-549 breast 46.5% | SW-620 colon 19.3% | MCF7 breast 20.7% | HCT-116 colon 20.7% | KM12 colon 20.2%
active: MDA-MB-435 melanoma -37.1% | HCC-2998 colon -28.5%

C[C@]12CC[C@@H]3c4cc(OC(F)F)c(OS(N)(=O)=O)cc4CC[C@H]3[C@@H]1CC[C@@H]2O
inactive: T-47D breast 43.7% | BT-549 breast 41.8% | SW-620 colon 28.1% | MCF7 breast 22.1% | HCT-116 colon 21.3% | HCC-2998 colon 16.2% | KM12 colon 12.2%
active: MDA-MB-435 melanoma -70.8%

Cc1ccc(/C=C(\C#N)n2nc3cccc(F)c3n2)cc1
inactive: T-47D breast 74% | BT-549 breast 102% | MDA-MB-435 melanoma 51.1% | SW-620 colon 94.3% | MCF7 breast 54.1% | HCT-116 colon 70.7% | HCC-2998 colon 105% | KM12 colon 68.2%

COc1ccc(C(=S)N2CCN(c3cccc(C)c3)CC2)cc1OC
inactive: T-47D breast 76% | BT-549 breast 59.1% | SW-620 colon 36.5% | MCF7 breast 43.4% | HCT-116 colon 37% | HCC-2998 colon 62.5% | KM12 colon 43.2%
active: MDA-MB-435 melanoma 2.58%

COc1c(N2CC3CCCN(C(C)=O)C3C2)c(F)cc2c(=O)c(C(=O)N[C@H]3C(O)[C@@H](O)C(CO)O[C@H]3O)cn(C3CC3)c12 (some centres not stated)
inactive: T-47D breast 99.9% | BT-549 breast 115% | MDA-MB-435 melanoma 105% | SW-620 colon 105% | MCF7 breast 101% | HCT-116 colon 108% | HCC-2998 colon 115% | KM12 colon 102%

CC/C=C\C[C@@H](O)C/C=C1/C(=O)C=C[C@H]1C/C=C\CCCC(=O)OC
active: BT-549 breast -6.09% | MDA-MB-435 melanoma 1.93% | SW-620 colon -15.9% | MCF7 breast 9.31% | HCT-116 colon -47.1% | HCC-2998 colon -88.1% | KM12 colon -58.2%
inactive: T-47D breast 15.6%

C(=N/Nc1ncnc2nc[nH]c12)/c1ccccn1
inactive: T-47D breast 30.2% | BT-549 breast 54.7% | MDA-MB-435 melanoma 39.5% | SW-620 colon 36.8% | MCF7 breast 22.9% | HCT-116 colon 28.1% | HCC-2998 colon 28.2% | KM12 colon 36.3%

O=C(/C=C/c1ccc([N+](=O)[O-])o1)NNC(=O)c1cc2ccccc2cc1O
inactive: MCF7 breast 32.9% | KM12 colon 11.6%
active: T-47D breast 2.44% | BT-549 breast -4.88% | MDA-MB-435 melanoma -13.3% | SW-620 colon -5.85% | HCT-116 colon -100% | HCC-2998 colon -18.4%

O=C(/C=C/c1sc(Cl)nc1Cl)c1ccc(Br)cc1
inactive: T-47D breast 91.1% | BT-549 breast 97.3% | MDA-MB-435 melanoma 98.4% | SW-620 colon 47.7% | MCF7 breast 27.9% | HCT-116 colon 57.4% | HCC-2998 colon 52.1% | KM12 colon 77.2%

Cc1ccc(C(=O)NN2C(=O)CSC2c2ccc(Cl)cc2)cn1 (configuration not stated)
inactive: T-47D breast 84% | BT-549 breast 192% | MDA-MB-435 melanoma 91.1% | SW-620 colon 97% | MCF7 breast 105% | HCT-116 colon 96% | HCC-2998 colon 96.5% | KM12 colon 97.9%

CCOC(=O)Cn1c(C)c(/C=N/NC(=O)c2cc3c(ccc4ccccc43)o2)c2ccccc21
inactive: T-47D breast 58.7% | BT-549 breast 35.3% | SW-620 colon 30.4% | MCF7 breast 17% | HCC-2998 colon 31.3% | KM12 colon 15.6%
active: MDA-MB-435 melanoma -11.4% | HCT-116 colon 8.16%

COc1ccc(N2C(=O)C(Oc3ccccc3)C2c2ccc(C)cc2)cc1 (configuration not stated)
inactive: T-47D breast 96.9% | BT-549 breast 99.3% | MDA-MB-435 melanoma 98.7% | SW-620 colon 94.8% | MCF7 breast 96.3% | HCT-116 colon 95.5% | HCC-2998 colon 97.7% | KM12 colon 96.2%

O=S(=O)(NCCCNc1cc(-c2c(-c3cccc(O)c3)nc3sccn23)ccn1)c1cccc2ccccc12
active: T-47D breast 8.57%
inactive: BT-549 breast 25.5% | MDA-MB-435 melanoma 35.6% | SW-620 colon 47.1% | MCF7 breast 35.4% | HCT-116 colon 33.1% | HCC-2998 colon 59.2% | KM12 colon 34.8%

CCCCNC(=O)Oc1ccc(/C(=C(\C)c2ccc(Cl)cc2)c2ccc(OCCN(CC)CC)cc2)cc1
inactive: T-47D breast 42.2% | BT-549 breast 80.3% | MDA-MB-435 melanoma 66.4% | SW-620 colon 79.8% | MCF7 breast 30.1% | HCT-116 colon 51% | HCC-2998 colon 80.6% | KM12 colon 68.2%

COc1ccc(-c2[nH]ncc2-c2cc3c(c(OC)c2)OCC(=O)N3)cc1
active: MDA-MB-435 melanoma -56.6%
inactive: T-47D breast 27.2% | BT-549 breast 38.4% | SW-620 colon 12.6% | MCF7 breast 15.6% | HCT-116 colon 13% | HCC-2998 colon 35.2% | KM12 colon 23.1%

CCOC(=O)Nc1ccc(C(=O)/C=C/c2ccccc2)cc1
active: MCF7 breast 0.358% | HCT-116 colon 6.33% | KM12 colon 8.51%
inactive: T-47D breast 84.3% | BT-549 breast 95.1% | MDA-MB-435 melanoma 44.6% | SW-620 colon 73.9% | HCC-2998 colon 34.4%

c1ccc2c(-c3nc(-c4c[nH]c5ccncc45)cs3)c[nH]c2c1
active: MDA-MB-435 melanoma -79.8% | SW-620 colon -63% | HCT-116 colon -15.3% | HCC-2998 colon -34.4%
inactive: T-47D breast 58.8% | BT-549 breast 77.3% | MCF7 breast 20.5% | KM12 colon 34%

CCOC(=O)c1[nH]c(C)c(C(=O)OCc2ccccc2C#N)c1C
inactive: T-47D breast 103% | BT-549 breast 50.5% | SW-620 colon 41.4% | MCF7 breast 30.5% | HCT-116 colon 40.9% | HCC-2998 colon 64.3% | KM12 colon 42.8%
active: MDA-MB-435 melanoma 9.9%

O=c1c2cc(F)ccc2sc2c(N3CCNCC3)nc3ccccc3c12
active: MDA-MB-435 melanoma -87.1% | SW-620 colon -87.1% | MCF7 breast -74.1% | HCT-116 colon -46.3% | HCC-2998 colon -92.1% | KM12 colon -82.4%
inactive: T-47D breast 27.9% | BT-549 breast 90.8%

O=C1COCCN1c1ccc(NCc2cn(C(=O)c3ccc(Cl)cc3)c3ccccc23)cc1
inactive: BT-549 breast 41.9% | MDA-MB-435 melanoma 92.6% | SW-620 colon 40.4% | MCF7 breast 10.1% | HCC-2998 colon 91% | KM12 colon 97.1%
active: T-47D breast -12.7% | HCT-116 colon 7.09%

COc1ccc(-c2cc3c4c(nc5ccccc5c4c2)CC(c2cc(OC)c(OC)c(OC)c2)O3)cc1 (configuration not stated)
inactive: T-47D breast 14.1% | BT-549 breast 64.6% | MDA-MB-435 melanoma 56.4% | SW-620 colon 37.9% | MCF7 breast 61.3% | HCC-2998 colon 43.1% | KM12 colon 60.4%
active: HCT-116 colon 1.01%

CN(C)CCS(=O)(=O)Nc1cc(-c2ccc3ncc(C#N)c(Nc4ccc(F)c(Cl)c4)c3c2)cnc1Cl
active: T-47D breast -30.5% | BT-549 breast -60.2% | MDA-MB-435 melanoma -76.8% | SW-620 colon -11.1% | MCF7 breast 0.35% | HCT-116 colon -51.6% | HCC-2998 colon -83.3% | KM12 colon -25.4%

CCCCC[C@H](O)C/C=C1/C(=O)C=C[C@@H]1C/C=C\CCCC(=O)O
inactive: T-47D breast 50.4% | BT-549 breast 54.5% | MDA-MB-435 melanoma 36.9% | SW-620 colon 51.9% | MCF7 breast 19% | HCT-116 colon 44.5% | HCC-2998 colon 76.5% | KM12 colon 50.9%
